# Test results published in the antibiotic and cytotoxicity screens of Wong et al. (2023).
# Hit rate of the full screen: of about 39,000 compounds, about 3,300 (8.5%) were called active. Shown is part of a subset that was picked to be rich in actives.
# System: HepG2
# Assay: cytotoxicity call (relative viability < 0.9)
# Conditions: 10 µM
row,SMILES,cytotoxicity call
1,Cn1cc(CN2C[C@H]3CNC[C@H]3C2)cn1,inactive
2,C#CCN(C)C(C)Cc1ccccc1.Cl (centres undefined),inactive
3,C1COC2(CN1)CNC2,inactive
4,O=C(NCc1ccccc1)[C@H]1C[C@H]2CNC[C@H]1O2,inactive
5,c1nc(N2CCN3CCC[C@H]3C2)c2[nH]cnc2n1,inactive
6,O=C1CCCC2C3CCCN4CCCC(CN12)C34 (centres undefined),inactive
7,CN(C)C1=NC(=O)C2(CCNCC2)N1,inactive
8,Br.COC(=O)C1=CCCN(C)C1,active
9,N#CCCN.O=C(O)C=CC(=O)O,inactive
10,C1CCC(NC2CCCC2)CC1,inactive
11,COC(=O)[C@]1(Cc2ccccc2CN=[N+]=[N-])N=C(c2ccc(OCCCO)cc2)O[C@@H]1c1ccccc1CN=[N+]=[N-],active
12,C[N+](C)(C)CCCCCCCCCC[N+](C)(C)C.[Br-].[Br-],inactive
13,CCN1C[C@]2(OC(=O)c3ccccc3NC(C)=O)CC[C@@H](OC)[C@@]34[C@H]5C[C@@H]6[C@@H](OC)C[C@](O)([C@@H](C[C@@H]23)[C@@H]14)[C@]5(O)[C@H]6OC,inactive
14,C1CC(NC2CCOCC2)CCO1,inactive
15,CCC1CN2CCc3cc(OC)c(OC)cc3C2CC1CC1NCCc2cc(OC)c(OC)cc21.Cl.Cl (centres undefined),active
16,O=S(=O)(N[C@H]1CCO[C@]2(CCNC2)C1)C1CC1,inactive
17,COC(N)=O,inactive
18,O=C(Cc1ccccc1)c1ccccc1,inactive
19,CCC(=O)CCCCC[C@@H]1NC(=O)[C@H]2CCCCN2C(=O)[C@H]([C@H](C)CC)NC(=O)[C@H](Cc2cn(OC)c3ccccc23)NC1=O,active
20,CC(=O)OC1CC2C(C)(C)C(=O)C=CC2(C)C2CCC3(C)C(=CC(=O)OC3c3ccoc3)C12C (centres undefined),active
21,COc1cc2c(cc1OC)C1C(=O)c3ccc4c(c3OC1CO2)CC(C(C)C)O4 (centres undefined),active
22,CC1=NCCN=C(C)C1N1CCOCC1,inactive
23,CN1CC(=O)N(c2cccnc2)C[C@]12CCNC2,inactive

row,SMILES,cytotoxicity call
1,CC(C)(C)c1o[nH]c(=O)c1C[C@@H](N)C(=O)O,inactive
2,C[C@]12CC[C@](C)(O1)[C@H](C(=O)O)[C@@H]2C(=O)O,inactive
3,CCN1C[C@]2(COC)CC[C@H](O)[C@@]34[C@@H]2[C@@H](OC)[C@@H]([C@@H]13)[C@@]1(OC(C)=O)C[C@H](OC)[C@H]2C[C@H]4[C@@H]1[C@@H]2OC(C)=O,inactive
4,COC(=O)C[C@](O)(CCC(C)(C)O)C(=O)O[C@@H]1C(OC)=C[C@]23CCCN2CCc2cc4c(cc2[C@H]13)OCO4,active
5,CC1CC(C)C(=O)C(C(O)CC2CC(=O)NC(=O)C2)C1 (centres undefined),active
6,COC(=O)[C@@]1(Cc2ccccc2N=[N+]=[N-])N=C(c2ccc(OCCCO)cc2)O[C@H]1c1ccccc1N=[N+]=[N-],inactive
7,N#Cc1cccnc1,inactive
8,CC[n+]1c(-c2ccccc2)c2cc(N)ccc2c2ccc(N)cc21.[Br-],active
9,CC(=O)[O][Cd][O]C(C)=O,inactive
10,[O-][n+]1ccccc1[S][Zn][S]c1cccc[n+]1[O-],active
11,C[C@]12C(=O)OC(=O)[C@]1(C)[C@H]1CC[C@H]2O1,active
12,[N-]=[N+]=Nc1ccccc1C[C@@]1(C(=O)NCc2ccccc2)N=C(c2ccc(OCCCO)cc2)O[C@@H]1c1ccccc1N=[N+]=[N-],inactive
13,O=c1[nH]c2cc(N3CCNCC3)ccc2o1,active
14,NCC[C@H]1COc2ccccc2O1,inactive
15,C1CO[C@@]2(C1)CCNC2,inactive
16,Cc1ccc(C=C2C(=O)NC(=O)NC2=O)cc1,inactive
17,CC(=O)c1c(O)cc(C)oc1=O,inactive
18,CN1C(=O)[C@]23CC4=CC=C[C@H](O)[C@H]4N2C(=O)[C@@]1(CO)SS3,active
19,COC(=O)C1(O)C[C@H]2CC[C@@H](C1)N2C (some centres undefined),inactive
20,CNC[C@@H](O)c1ccc(O)c(OC)c1,inactive
21,NC1=NC(=O)C2(CCNCC2)N1,inactive
22,Cc1cc(C)nc(NC2=NCCN2)n1,inactive
23,O=C(NC(=O)c1c(F)cccc1F)Nc1cc(Cl)c(OC(F)(F)[C@@H](F)C(F)(F)F)cc1Cl,inactive

row,SMILES,cytotoxicity call
1,O=[N+]([O-])OC1COC2C(O[N+](=O)[O-])COC12 (centres undefined),inactive
2,N#CCCN1CCCC2(CCCC2)C1,inactive
3,O=C1COC2(CNC2)CN1,inactive
4,C[C@@H]1[C@H](O)[C@@H](C)/C=C\C=C/CC\C=C/C=C\C=C/C=C\[C@@H](O[C@@H]2O[C@H](C)[C@@H](O)[C@H](N)[C@@H]2O)C[C@@H]2O[C@](O)(C[C@@H](O)[C@H](O)CC[C@@H](O)C[C@@H](O)C[C@@H](O)CC(=O)O[C@H]1C)C[C@H](O)[C@H]2C(=O)O,inactive
5,NC1(Cc2ccc(Cl)cc2)CC1,inactive
6,CCCCC1C(=O)NC(=S)NC1=O,inactive
7,O[C@H]1CNC[C@@H]1N1CCCCC1,inactive
8,CCN(CC)C(=O)C1=NO[C@]2(CCNC2)C1,inactive
9,C=C(C)C1Cc2c(ccc3c(=O)c4c(oc23)COc2cc(OC)c(OC)cc2-4)O1 (centres undefined),inactive
10,Nc1ncnc2c1ncn2CCOCP(=O)(O)O,inactive
11,O[C@H]1CNC[C@@H]1N1CCCC1,inactive
12,CC(=O)Oc1ccc(Cl)c2cccnc12,active
13,NC1=NC(=O)N2C[C@@H]12,inactive
14,COc1cc2c(cc1OC)C13CCN4CC5=CCOC6CC(=O)N2C1C6C5CC43 (centres undefined),inactive
15,CN1C(=O)N(C)C2C1N(C)C(=O)N2C (centres undefined),inactive
16,COc1cc2c3cc1Oc1c(OC)c(OC)cc4c1C(Cc1cccc(c1)Oc1ccc(c(O)c1)CC3N(C)CC2)N(C)CC4.Cl.Cl (centres undefined),active
17,O=S1(=O)COC2(CNC2)CN1,inactive
18,Cc1cc(C(=O)N2CC[C@H]3[C@@H]2CCN3C)no1,inactive
19,COc1ccc(OC(=O)N(C)C[C@H]2OCc3ccccc3-c3c(n(C)c4ccccc34)C(=O)N([C@H](C)CO)C[C@H]2C)cc1,inactive
20,C[C@]12CC[C@@H]3c4ccc(OC(=O)N(CCCl)CCCl)cc4CC[C@H]3[C@@H]1CC[C@@H]2OP(=O)(O)O,inactive
21,N#C[C@H]1NCc2cnnn2-c2ccccc21,inactive
22,COc1ccc(OC(=O)N(C)C[C@@H]2OCc3ccccc3-c3c(n(C)c4ccccc34)C(=O)N([C@@H](C)CO)C[C@H]2C)cc1,active
23,O=C(c1ccco1)N1C[C@H]2CN[C@@H](C2)C1,inactive
